# Reference: PubChem BioAssay AID1745848 (National Center for Advancing Translational Sciences (NCATS), 2022)
# The campaign covered roughly 2,100 compounds. About 940 (45%) were called active. Inconclusive results (about 48%) are left out. The call rests on the fitted dose curve; in most records, active means well fitted inhibition curve with a large enough effect; inconclusive means small, poorly fitted or top-dose-only effect; inactive means no such curve, though single readings can be large or run the other way. So high a share suggests a set chosen from earlier hits. The list shows a part of the results.
# Test: Confirmatory qHTS for Inhibitors of ATXN expression; further: nearly all actives have a fitted effect of over 65% in size
# Conditions: ATXN2-luciferase reporter cells, luminescence, 24 h; series mostly up to 11.5 µM
# Outline: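 Cells carrying ATXN2-luciferase reporter exposed 24 h at 37 C to compound. Viability then read by CellTiter-Fluor (25 uM GF-AFC, 30 min), followed by SteadyGlo luminescence; medium-only wells set 100% inhibition.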
# Potency means the concentration at half of the fitted maximal effect.
row,Compound,Potency
1,COC(=O)[C@H]1C[C@H](OC(=O)NC2CC2)[C@@]2(O)CN(S(=O)(=O)c3ccc(C)cc3)CC2[C@H]1C(=O)OC (stereo partly specified),inactive
2,CCN(CC)c1ccc(/C=C/c2cccc[n+]2C)c(OC)c1,2.51 µM (active)
3,COc1cc2c3nnc(-c4ccc(F)cc4)c-3cn(Cc3ccc(F)cc3)c2cc1OC,2.82 µM (active)
4,O=C(N/N=C/c1cc([N+](=O)[O-])ccc1O)c1cc(-c2ccccc2)nc2ccccc12,3.16 µM (active)
5,CCc1cc(-c2[nH]ncc2-c2ccc(OC)cc2)c(O)cc1O,3.98 µM (active)
6,CN(C)c1cc[n+](CC(=O)c2ccc(-c3ccccc3)cc2)cc1,2.24 µM (active)
7,COc1ccccc1N1C(=O)N(C(C)=O)C2C1Nc1ccccc1N2C (stereo unspecified),inactive
8,OCCN1CCN(C2CCC(c3ccc(F)cc3)c3ccc(F)cc32)CC1 (stereo unspecified),25.1 µM (active)
9,COc1cccc(/C=N/NC(=O)c2c(-c3ccccc3)noc2C)c1O,0.708 µM (active)
10,Cc1ccc(CN2CCC(c3cc(-c4ccc(Cl)cc4)n[nH]3)CC2)cc1,28.2 µM (active)
11,Cc1nc(-c2ccc(C(F)(F)F)cc2)sc1C(=O)NN,14.1 µM (active)
12,O=C(NCc1ccccc1)C1=C[C@@H](c2csc3ccccc23)C[C@@H](OCCCCO)O1,3.55 µM (active)
13,CSc1sc(-c2nnc(SCC(=O)Nc3ccc(Cl)cc3)n2C)c2c1C=CCC2,inactive
14,C/C(=N\NC(=O)c1cccc2ccccc12)c1ccccn1,0.708 µM (active)
15,Cc1cc(C)c2nc(N(CCCN(C)C)C(=O)c3ccc4c(c3)OCCO4)sc2c1,28.2 µM (active)
16,CCCCCn1c(CN2CCN(c3cccc(Cl)c3)CC2)nc2c1c(=O)[nH]c(=O)n2C,25.1 µM (active)
17,Cc1cc(C(=O)N/N=C/c2cc(Br)cc([N+](=O)[O-])c2O)c2ccccc2n1,3.16 µM (active)
18,CCn1c2ccccc2c2cc(/C=N/NC(=O)c3ccccc3)ccc21,3.16 µM (active)
19,COc1cccc(NC(=S)/C(=C(\[O-])c2cc(C)n(-c3ccccc3F)c2C)[n+]2ccc(N(C)C)cc2)c1,15.8 µM (active)
20,Cc1ccc(S(=O)(=O)c2c(N)n(CC3CCOC3)c3nc4ccccc4nc23)cc1 (stereo unspecified),inactive
21,Cc1ccc2nc(SCc3ccc([N+](=O)[O-])cc3)[nH]c2c1,inactive
22,COc1ccccc1-c1cc(NC=O)c2ncc(-c3ccc(F)cc3)n2c1,22.4 µM (active)
23,CCOc1cc(/C=C2\SC(=N)N(c3nccs3)C2=O)ccc1OCCN1CCOCC1,14.1 µM (active)
24,NC(Cc1ccc(F)cc1)c1csc(Nc2cc(NCc3ccco3)ncn2)n1 (stereo unspecified),inactive

row,Compound,Potency
1,COc1ccccc1N1CCN(c2ccnc3cc(Cl)ccc23)CC1,12.6 µM (active)
2,Cc1nnc(SC(C)C(=O)Nc2ccc(Cl)cn2)n1Cc1ccccc1 (stereo unspecified),inactive
3,CC[C@]12c3[nH]c4ccc(Cl)cc4c3CCN1C(=O)[C@@H](CC(=O)NCC13CC4CC(CC(C4)C1)C3)C[C@@H]2C(=O)N1CCN(C(=O)C2CC2)CC1,28.2 µM (active)
4,O=c1cc(-c2cccnc2)oc2c1ccc1ccccc12,3.55 µM (active)
5,O=C(Nc1ccc(Cl)c(Cl)c1)Nc1nnc(CSc2ccccc2)s1,1.78 µM (active)
6,Cc1c(Cl)cccc1NC(=O)N1CCCN(c2nc(-c3ccccc3)ns2)CC1,10 µM (active)
7,c1ccc2c(c1)c1c(c3ccccc32)CN2CCCC2C1 (stereo unspecified),inactive
8,Cc1ccc(C)c(NC(=O)CSc2n[nH]c(-c3ccccn3)n2)c1,22.4 µM (active)
9,Cc1cc(NC(=O)CSc2nccn2-c2cccc(C)c2C)no1,inactive
10,CCOC(=O)C(NS(=O)(=O)c1ccc(C)cc1)(C(F)(F)F)P(=O)(OCC(C)C)OCC(C)C (stereo unspecified),inactive
11,Cc1cc(NC(=O)CSc2nc3c(sc4ccccc43)c(=O)n2CCCN2CCOCC2)n[nH]1,1.58 µM (active)
12,CC(C)C(=O)NC(c1ccccc1)c1cc([N+](=O)[O-])c2cccnc2c1O (stereo unspecified),10 µM (active)
13,CC(C(=O)c1ccc(-c2ccccc2)cc1)[n+]1cccc(NC(=O)c2ccccc2)c1 (stereo unspecified),inactive
14,CCCCOc1ccc(C(=O)NNC(=O)c2cnccn2)cc1OC,17.8 µM (active)
15,Cc1c(N/N=C(\C#N)C(=O)c2ccccc2)c(=O)n(-c2ccccc2)n1C,2.51 µM (active)
16,C/C(=N\Nc1cc(N2CCOCC2)nc(C)n1)c1cccc([N+](=O)[O-])c1,inactive
17,CC(N)c1csc(NC(=O)c2cc(C(C)(C)C)nn2Cc2ccccc2)n1 (stereo unspecified),3.16 µM (active)
18,CCOc1cc(CNCCO)cc(Br)c1OCc1ccccc1,12.6 µM (active)
19,COc1cc(Br)cc(/C=N/NC(=O)Cc2ccc(C(F)(F)F)cc2[N+](=O)[O-])c1O,10 µM (active)
20,O=C(OCCN1C(=O)c2cccc3c(N4CCOCC4)ccc(c23)C1=O)c1ccccc1Cl,5.01 µM (active)
21,Oc1c(C(c2ccccn2)N2CCCCC2)cc(Cl)c2cccnc12 (stereo unspecified),15.8 µM (active)
22,Oc1ccc(C2CNCc3sccc32)cc1O (stereo unspecified),inactive
23,O=C(COc1nsnc1N1CCOCC1)N/N=C/c1ccccc1O,14.1 µM (active)
24,CCOC(=O)Cn1cc(C(=O)c2ccco2)c2ccccc21,inactive

row,Compound,Potency
1,S=C(Nc1ccccc1)Nc1ccc(OCc2ccc(Cl)cc2Cl)cc1,2.51 µM (active)
2,CCCC(=O)NC(c1ccc(Cl)cc1Cl)c1ccc2cccnc2c1O (stereo unspecified),2.82 µM (active)
3,Cn1c(CCc2nc3ccccc3[nH]2)nnc1SCC#N,inactive
4,CCC(=O)NC(C)c1cc(Cl)c2cccnc2c1O (stereo unspecified),1.78 µM (active)
5,O=C(NNC(=O)C12CC3CC(CC(C3)C1)C2)c1ccccn1,8.91 µM (active)
6,COc1nn(-c2ccccc2)c(=O)c(Cl)c1Cl,1.41 µM (active)
7,O=C(CSc1n[nH]c(-c2ccccn2)n1)Nc1ccccc1,15.8 µM (active)
8,COc1cccc(CNCCc2c[nH]c3ccccc23)c1OCc1ccc(F)cc1,3.98 µM (active)
9,CCc1c2c(nc3ccc(OC(=O)N4CCC(N5CCCCC5)CC4)cc13)-c1cc3c(c(=O)n1C2)COC(=O)[C@]3(O)CC,0.316 µM (active)
10,Cc1ccn2c(Nc3ccccc3C)c(-c3ccccn3)nc2c1,3.55 µM (active)
11,CCOc1ccccc1NC(=O)CCCc1nc2ccccc2c(=O)[nH]1,2.51 µM (active)
12,O=C(Nc1ccccc1C(=O)Nc1nnc(C(F)(F)F)s1)c1ccccc1,1.78 µM (active)
13,COc1ccc(CC(N)c2csc(Nc3ccc(C(=O)c4ccccc4)cc3)n2)cc1 (stereo unspecified),inactive
14,Cc1[nH]c2ccccc2c1C1=NNC(=Nc2ccc(F)cc2)SC1,31.6 µM (active)
15,CSCc1nnc(NC(=O)c2ccc(S(=O)(=O)N3CCCCC3C)cc2)o1 (stereo unspecified),20 µM (active)
16,CN(Cc1cnc2nc(N)nc(N)c2n1)c1ccc(C(=O)N[C@@H](CCC(=O)O)C(=O)O)cc1,0.398 µM (active)
17,Cc1ccc(-c2cc(C(=O)N/N=C/c3ccccc3O)n[nH]2)o1,7.08 µM (active)
18,CS(=O)(=O)Nc1ccccc1C(=O)Nc1cc(Cl)cc(Cl)c1,2.51 µM (active)
19,CC[n+]1ccccc1/C=C1\Sc2ccc(C)cc2N1C,8.91 µM (active)
20,Cc1c(C(=O)NCc2ccc(C(F)(F)F)cc2)sc(=O)n1Cc1cccc(F)c1,inactive
21,COc1ccccc1CNc1nc(NCc2ccc(NC(C)=O)cc2)c2sccc2n1,3.16 µM (active)
22,Cc1ccc(C(C)C)c(OCc2ccc(C(=O)N/N=C/c3cccc(O)c3O)cc2)c1,2.82 µM (active)
23,Cc1[nH]n(-c2ccccc2)c(=O)c1/C=N/NC(=O)c1ccccc1F,4.47 µM (active)
24,COc1ccc(N(C(=O)c2snc(C(N)=O)c2N)C(C(=O)NCc2ccc(F)cc2)c2ccc(O)cc2)cc1 (stereo unspecified),inactive

row,Compound,Potency
1,CCCC(=O)NC(c1ccco1)c1cc(Cl)c2cccnc2c1O (stereo unspecified),11.2 µM (active)
2,Oc1[nH]c2ccc(Br)cc2c1N=NC(=S)N1CCOCC1,0.631 µM (active)
3,CCOC(=O)c1c(-c2ccccc2)oc2cc(CN(C)C)c(O)c(CN(C)C)c12,3.16 µM (active)
4,CN(CC(=O)NCc1ccc(F)cc1)CC(=O)Nc1ccc(Cl)c(C(F)(F)F)c1,25.1 µM (active)
5,CCN(CC)S(=O)(=O)c1cc(NC(=O)C2CCN(c3ncnc4sc(C)c(C)c34)CC2)ccc1Cl,3.55 µM (active)
6,COc1ccc(C(=O)Cn2c(C(=O)/C=C/c3ccccc3)nc3ccccc32)cc1,2.82 µM (active)
7,COc1ccc2nc(C)cc(NCc3ccc(F)cc3)c2c1,3.98 µM (active)
8,CCC1=C(CC2NCCc3ccccc32)CC2c3cc(OC)c(OC)cc3CCN2C1 (stereo unspecified),8.91 µM (active)
9,CCCC[C@@H](CNC)NC[C@H](NCCCCC1CCCCC1)C(C)C,28.2 µM (active)
10,COC(=O)c1cc(=O)n(CCc2ccc(OC)c(OC)c2)c(=Nc2ccc(F)c(Cl)c2)s1,3.16 µM (active)
11,Fc1ccc2[nH]c3c(NCc4ccccc4)ncnc3c2c1,1.12 µM (active)
12,CC(=O)NC(c1ccco1)c1cc(Cl)c2cccnc2c1O (stereo unspecified),3.16 µM (active)
13,Cc1cc(C)c(S(=O)(=O)/N=C2\C=C(Nc3ccc(C(=O)O)cc3)C(=O)c3ccccc32)c(C)c1,1.78 µM (active)
14,Cc1sc2nc(CN3CCCC3)nc(N3CCC(C(N)=O)CC3)c2c1C,inactive
15,COc1ccc(Nc2nc(N3CCCC3)c3ccccc3n2)cc1,15.8 µM (active)
16,Cc1cc(C(=O)N/N=C/c2cc(Br)cc(Br)c2OC(=O)c2cccc(F)c2)n[nH]1,3.16 µM (active)
17,CCn1c2ccccc2c2cc(NC(=O)COC(=O)C3CCC(=O)N3)ccc21 (stereo unspecified),11.2 µM (active)
18,COc1ccccc1N(CC(=O)N/N=C(\C)c1ccccc1O)S(=O)(=O)c1ccc(C)cc1,15.8 µM (active)
19,O=C(Nc1ccc2c(c1)CCC2)C1CCN(c2c3c(nc4ncnn24)CCC3)CC1,7.94 µM (active)
20,O=C1C=CCC(/C=C/c2ccccc2)O1 (stereo unspecified),6.31 µM (active)
21,O=C(N/N=C/c1cc(Br)cc([N+](=O)[O-])c1O)c1ccc(NC(=O)c2ccc(F)cc2)cc1,3.16 µM (active)
22,ClC(Cl)(Cl)c1nc2ccccc2n2nncc12,2.82 µM (active)
23,O=C(CP(=O)(c1ccccc1)c1ccccc1)N/N=C/c1cc(Br)cc(Br)c1O,1.58 µM (active)
24,O=C(NCC(=O)N1CC(O)CC1C(=O)N1CCCC1C(=O)OCc1ccccc1)OCc1ccccc1 (stereo unspecified),3.16 µM (active)
